Measured values taken from PubChem BioAssay (NCI).
Compounds without any hit were thinned out: in the full panel of roughly 79,000, 15% have a hit. Rule as the data show it: active = growth inhibition above about 70%; inactive = the rest.

Experiments:
[1] = NCI Yeast Anticancer Drug Screen. Data for the rad50 strain (AID 155);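 also: 0% = growth of vehicle-only cultures of the same strain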; details: S. cerevisiae rad50 strain growth inhibition; at 50.0 µM; stronger effect = higher value
How it was run: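 Growth of the mutant yeast was measured after compound exposure and referenced to vehicle-treated cultures.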

[2] = NCI Yeast Anticancer Drug Screen. Data for the mec2-1 strain (AID 157); details: S. cerevisiae mec2-1 strain, at 50.0 µM, stronger effect = higher value
How it was run: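 Vehicle-treated cultures served as reference for growth inhibition of compound-exposed mec2-1 yeast.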

[3] = NCI Yeast Anticancer Drug Screen. Data for the sgs1 mgt1 strain (AID 161);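 also: 0% = growth of cultures given vehicle only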; details: S. cerevisiae sgs1 mgt1 strain, at 50.0 µM, stronger effect = higher value
How it was run: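 Mutant yeast exposed to compound; growth scored against vehicle-only wells.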

[4] = NCI Yeast Anticancer Drug Screen. Data for the cln2 rad14 strain (AID 165);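 also: 0% = growth equal to vehicle treated cultures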; details: S. cerevisiae cln2 rad14 strain, at 50.0 µM, stronger effect = higher value
How it was run: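 Each compound was tested on cln2 rad14 yeast. Inhibition of growth was calculated against vehicle-exposed controls.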

[5] = NCI Yeast Anticancer Drug Screen. Data for the bub3 strain (AID 167); details: S. cerevisiae bub3 mutant strain, at 50.0 µM, stronger effect = higher value
How it was run: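 Whole-cell yeast assay. The mutant strain was incubated with compounds, and growth inhibition was determined by comparison with vehicle-treated cells.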

[6] = NCI Yeast Anticancer Drug Screen. Data for the mlh1 rad18 strain (AID 175); details: S. cerevisiae mlh1 rad18 strain growth inhibition; at 50.0 µM; stronger effect = higher value
How it was run: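 Vehicle-treated cultures served as the reference for growth inhibition in a yeast strain carrying DNA damage repair alterations exposed to each compound.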

Measured: growth inhibition

Clc1ccc(C(SCc2ccccc2)SCc2ccccc2)cc1
inactive: [1] -41.4% | [2] -46.8% | [3] -15.6% | [4] -17.6% | [5] -10% | [6] -20.1%

O=C(OC1CCCC1)c1ccccc1Cl
inactive: [1] 23.9% | [2] 8.75% | [3] 3.75% | [4] -21.7% | [5] -2.3% | [6] 23.2%

Clc1ncnc2nc[nH]c12
inactive: [1] -1.9% | [2] -1% | [3] 15.5% | [4] 16.9% | [5] 0.35% | [6] -39.4%

CCOC(=O)C(C#N)=C1CCN(C)CC1
inactive: [1] 8.45% | [2] -4.75% | [3] -0.75% | [4] 10.2% | [5] -27.4% | [6] -5.6%

CC(C)OCC(CCl)OC(=O)Nc1ccccc1 (centres undefined)
inactive: [1] 49.1% | [2] 11.2% | [3] 27.4% | [4] -29.1% | [5] 35.1% | [6] 31.7%

Cc1cc(C(=O)c2ccccc2)cc(C)c1O
inactive: [1] 12.2% | [2] -3.35% | [3] 12.8% | [4] 5.2% | [5] -0.4% | [6] 30.4%

CCOC(=O)C(=O)CC(=O)c1ccccc1
inactive: [1] 8.65% | [2] 8.05% | [3] -5.75% | [4] -26.4% | [5] 8.55% | [6] 11.7%

COc1ccc(Br)c(C=O)c1
inactive: [1] -10.1% | [2] -8.9% | [3] -5.65% | [4] 1.95% | [5] -7.45% | [6] -2.25%

ClCc1cccc2c(CCl)cccc12
inactive: [1] 59.6% | [2] -6.25% | [3] 0.9% | [4] 33% | [5] -14.7% | [6] 12.4%

O=C(NCc1ccco1)Nc1cccc2c(NC(=O)NCc3ccco3)cccc12
inactive: [1] 2.15% | [2] -13.5% | [3] 2.6% | [4] 25.8% | [5] 2.05% | [6] 4.85%

CCOC(=O)c1ccc(NC(C)=O)o1
inactive: [1] -10.3% | [2] 11.3% | [3] -3.35% | [4] -23.1% | [5] -5.35% | [6] 11.1%

Cc1ccc(Cc2ccc(C)cc2)cc1
inactive: [1] -30.2% | [2] -34.2% | [3] -30.3% | [4] 3% | [5] -4.6% | [6] -8.2%

CN(C)c1ccc(O)c2c1CC1CC3C(N(C)C)C(=O)C(C(N)=O)=C(O)C3(O)C(=O)C1=C2O (centres undefined)
inactive: [1] 60.8% | [2] 29.7% | [3] 68.2% | [4] 18.4% | [5] 3.6% | [6] 32.9%

Cc1[nH]c(=S)[nH]c(=O)c1C
inactive: [1] -5.1% | [2] -28.3% | [3] -35.6% | [4] -3.4% | [5] -34.4% | [6] -1.7%

CCCCOC(=O)c1ccc(NC(=O)CCl)cc1
inactive: [1] 28.6% | [2] 18.8% | [3] 43.1% | [4] 12.5% | [5] 13.8% | [6] 43.4%

Cc1ccccc1CC(N)C(=O)O (centres undefined)
inactive: [1] 2.95% | [2] 10.7% | [3] 2.7% | [4] -15.2% | [5] 8.85% | [6] 1.85%

Cc1ccc(C)c2c1CCC2=O
inactive: [1] 3.9% | [2] 3.85% | [3] 13.8% | [4] -19.2% | [5] 3.85% | [6] 13.3%

O=S(=O)(c1ccc(NC(=S)NCc2cccnc2)cc1)N1CCCCC1
inactive: [1] 21.9% | [2] 11.9% | [3] 23.9% | [4] 1.8% | [5] 36.4% | [6] 22.2%

CN(C)c1ccc2nc3ccc(=[N+](C)C)cc-3oc2c1
inactive: [1] -27.8% | [2] -12.4% | [3] -27.7% | [4] -250% | [5] 6.1% | [6] -12%

Cc1cccc2ccccc12
inactive: [1] -9.65% | [2] -15.6% | [3] 10.5% | [4] 24.4% | [5] -3.6% | [6] 13.8%

CCOC(=N)CC(=O)Nc1cccc(C)c1Cl
inactive: [1] -2.85% | [2] -14.1% | [3] -11.4% | [4] 18.6% | [5] 8.5% | [6] -3.3%

CC(=O)N=c1ccc2nc3c(cc(N)c4ccccc43)oc-2c1
inactive: [1] 25.4% | [2] 13.2% | [3] 27.6% | [4] 20.9% | [5] 40.5% | [6] 33.8%

BrCc1cccc(C[P+](c2ccccc2)(c2ccccc2)c2ccccc2)c1
inactive: [1] 66% | [2] 41.9% | [3] 36.2% | [4] 28.2% | [5] 38.5% | [6] 41%

C1Cc2onc(-c3noc4c3CCC4)c2C1
inactive: [1] -11.2% | [2] -16.8% | [3] -15.2% | [4] 22.6% | [5] -14.2% | [6] -14.6%

Cc1ccc(N2C(=O)c3cccc4c(N)c(S(=O)(=O)O)cc(c34)C2=O)cc1
inactive: [1] -33.5% | [2] -18.2% | [3] -24.7% | [4] -6.8% | [5] -13.7% | [6] -28.4%

COc1cc(N)c2ncccc2c1Cl
inactive: [1] 17.6% | [2] 3.55% | [3] 24.4% | [4] -0.05% | [5] -7.3% | [6] 30.4%

N#Cc1ccc2nc[nH]c2c1
inactive: [1] 18.7% | [2] -6.75% | [3] -13% | [4] 19.4% | [5] -15.4% | [6] 17.9%

COC1CC(OC(=O)c2ccc([N+](=O)[O-])cc2)C(COC(=O)c2ccc([N+](=O)[O-])cc2)O1 (centres undefined)
inactive: [1] 9.45% | [2] 20.8% | [3] 1.9% | [4] -1.1% | [5] -0.7% | [6] 36.1%

Cc1[nH]n(-c2ccccc2)c(=O)c1C=NC(=S)C(N)=S
inactive: [1] -24.4% | [2] -22.9% | [3] -20.4% | [4] -19.1% | [5] -54.4% | [6] -20.5%

CCOC(=O)CO
inactive: [1] 26% | [2] 6.85% | [3] -13.4% | [4] 0.3% | [5] 17.2% | [6] 18.9%

COC(=O)C1(CC(C)=O)NC(=S)NC(=O)C1C#N (centres undefined)
inactive: [1] -21.4% | [2] -26.9% | [3] -36.3% | [4] -38.2% | [5] -30.1% | [6] -15.3%

CN1CCN(C(=S)S)CC1
inactive: [1] 0.3% | [2] -2.5% | [3] 4.75% | [4] 2.15% | [5] 3.5% | [6] 5.15%

O=C(Nc1ccccc1)c1ccco1
inactive: [1] 12.3% | [2] 33.2% | [3] 13.8% | [4] -0.6% | [5] -1.55% | [6] 11.2%

Nc1cc2ccccc2c(O)c1O
inactive: [1] 32.1% | [2] 35% | [3] 39.1% | [4] 20.7% | [5] 38% | [6] 14.2%

CCN(CC)CCN1CNC(=S)NC1
inactive: [1] 0.1% | [2] -20.6% | [3] 11.2% | [4] -1.8% | [5] -1.2% | [6] -7.15%

COc1cc(OC)c(NC(=O)C(Sc2nc(C)cc(C)c2C#N)c2ccccc2)cc1Cl (centres undefined)
inactive: [1] -6.3% | [2] -19.9% | [3] -4.95% | [4] 22.2% | [5] 1.6% | [6] 5.9%

CCOC(=O)Nc1nccs1
inactive: [1] -13.7% | [2] 7.9% | [3] -5.3% | [4] -37% | [5] -2.6% | [6] -4.6%

Ic1cccs1
inactive: [1] 34.9% | [2] -3.05% | [3] 6.65% | [4] -6.75% | [5] -4.3% | [6] 11.8%

CC(C)N(C(=O)c1ccccc1)C(C)C
inactive: [1] 20.2% | [2] 26.2% | [3] 29.4% | [4] -20.1% | [5] -7.35% | [6] 2.35%

O=C(O)C1CCCN1C(=O)OCc1ccccc1 (centres undefined)
inactive: [1] -23.4% | [2] -47.6% | [3] -17.9% | [4] -2.45% | [5] -22.9% | [6] -8.9%

CC(O)C(F)(F)C(F)(F)C(F)(F)F (centres undefined)
inactive: [1] 7.8% | [2] -16.6% | [3] 19.9% | [4] -2.1% | [5] -2.7% | [6] 20.8%

Nc1c(O)c(S(=O)(=O)O)c(O)c2c1C(=O)c1ccccc1C2=O
inactive: [1] 27.4% | [2] -2.7% | [3] 31.1% | [4] 30.9% | [5] 34.9% | [6] 33.6%

Oc1ccc(CCC2CCNc3ccccc32)cc1 (centres undefined)
inactive: [1] 0.35% | [2] -1.85% | [3] -14.2% | [4] -11.7% | [5] -3.95% | [6] -3.9%

CC(CO)(CO)C(=O)O
inactive: [1] 4.35% | [2] -31.4% | [3] -11.6% | [4] 21.3% | [5] -14% | [6] 10.1%
